# Inconclusive results are not listed. Values without a mark were called inactive. Active and inactive are the calls of the source. Calls come from the whole dose curve; as a rule, active = well fitted cell-killing curve with a large enough effect in the repeat runs; inconclusive = weak or mixed curves, or effect the other way; inactive = flat fitted curve, though single readings scatter.
# Experiment: qHTS RealTime-Glo MT Cell Viability Assay in HepG2 cells - 40 hour (AID 1224870); note: nearly all actives have a fitted effect of over 50% in size
# Settings: RealTime-Glo luminescence; series mostly up to 76.8 µM; activity change, negative = cytotoxic: at the top concentration
# Summary of the method: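 HepG2 cells (600/well) mixed with RealTime-Glo MT reagent, settled 5 h at 37 C/5% CO2 before compound addition. Nonlytic NanoLuc luminescence from viable-cell prosubstrate reduction read repeatedly during 40 h treatment at 37 C.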
# % is set by controls: 0 for no effect and ±100 for the full control effect; potency is the fitted concentration of half-maximal effect.
SMILES,"activity change, negative = cytotoxic",Potency
CN(C)CCN(C)CCN(C)C,1.28%,–
CN(C)C(=O)Oc1cccc([N+](C)(C)C)c1,-1.75% [at 35.3 µM],–
CCCOC(=O)CC,2.1%,–
CC1CCC(CO)CC1 (centres undefined),0.276%,–
CC(C)CC(C)(N)C#N (centres undefined),0.509%,–
c1coc(CNc2ncnc3nc[nH]c23)c1,-1.34%,–
C1CCC2(CCCCO2)OC1,-1.47%,–
COCCOC[C@H](CC1(C(=O)NC2CCC(C(=O)O)CC2)CCCC1)C(=O)Oc1ccc2c(c1)CCC2 (some centres undefined),0.316%,–
CCC1C(=O)OCC1Cc1cncn1C (centres undefined),3.7% [at 35.3 µM],–
CCCn1cc[n+](C)c1C,–,45 µM (active)
CCCO[Si](OCCC)(OCCC)OCCC,-4.14%,–
NC(=O)NC1N=C([O][Al])NC1=O (centres undefined),2.21% [at 35.3 µM],–
O=C(O)CNC(=O)c1ccccc1,3.67% [at 35.3 µM],–
[O-][n+]1cccc(CO)c1,1.12% [at 35.3 µM],–
CC(C)C1CCC(O)CC1 (centres undefined),-0.622%,–
CCOC(=O)c1ccccc1,1.47%,–
COc1cc2c(cc1OC)-c1cc3ccc(OC)c(OC)c3c[n+]1CC2,-5.55%,–
CCOc1ccccc1OCC,-0.0694%,–
CC(C)COC(=O)c1ccc(N)cc1,3.3% [at 35.3 µM],–
Cc1ccnc(NS(=O)(=O)c2ccc(N)cc2)n1,1.79% [at 35.3 µM],–
NCCCC[C@H](N[C@@H](CCc1ccccc1)C(=O)O)C(=O)N1CCC[C@H]1C(=O)O,1.19% [at 35.3 µM],–
Cc1coc2ccccc2c1=O,1.61% [at 35.3 µM],–
CCCCCCCCCC[N+](C)(C)[O-],0.0235%,–
NC(=O)Cc1cccc2ccccc12,-0.297%,–
C=C(C)C(=O)OCCOCCOCCOCCOC(=O)C(=C)C,3.42%,–
CC12CCC(C(=O)C1=O)C2(C)C (centres undefined),-2.21%,–
COc1cc(C)nc(-n2nc(C)cc2OC)n1,2.09% [at 35.3 µM],–
CCCC[N+](C)(CCCC)CCCC,0.892%,–
CCOc1c(N2CCOCC2)cnn(C)c1=O,1.1% [at 35.3 µM],–

# Reference: PubChem BioAssay (Tox21)
